# Source: PubChem BioAssay
# VCAM1 TNFa inh – reduces TNF alpha induced VCAM1 expression in HUVEC; HUVEC TNFa-induced VCAM-1 immunofluorescence, high-content imaging; inhibition, % at 2 µM; 95,000 tested, 0.48% active; AID 802;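 active = inhibition above the batch mean plus 3 SD, with images confirmed as a hit by eye, cut at about 37% in these data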;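 note: 0% = TNF-stimulated DMSO wells and 100% = unstimulated control wells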
# HUVEC tox IL1B – HUVEC cytotoxicity counter-screen, IL-1B stimulated; cell count reduction, % at 2 µM; 94,000 tested, 0.41% active; AID 845; HUVEC cell count loss, Hoechst imaging;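 active = cell count reduction more than 3 SD above the screen-wide mean, cut at about 70% in these data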;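 note: normalized per plate to untreated control cells as the no-loss baseline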
# NFkB transloc inh – blocks IL-1B driven NFkB nuclear translocation in HUVEC cells; HUVEC IL-1B NFkB p65 nuclear translocation imaging; inhibition, % at 2 µM; 94,000 tested, 0.43% active;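 active = inhibition above about 30% together with a positive call from visual inspection of the well image, limit read from the data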;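 note: nuclear over cytoplasmic p65 intensity ratio measured by imaging; 0% = IL-1B stimulated DMSO wells and 100% = unstimulated DMSO wells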
# E-sel TNF inh – TNF alpha driven E-selectin expression inhibition; HUVEC TNFa-induced E-selectin immunofluorescence, high content; inhibition, % at 2 µM; 120,000 tested, 0.71% active;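 active = inhibition above the batch mean plus 3 SD, and confirmed as a hit on visual image review, cut at about 43% in these data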;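 note: 0% = TNF-stimulated DMSO wells and 100% = unstimulated control wells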
# IL1B NFkB pot – enhances IL-1B driven NFkB nuclear translocation; 94,000 tested, 0.3% active; HUVEC IL-1B NFkB p65 nuclear translocation imaging; activation, % at 2 µM;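 active = activation above 40%, about the mean plus 3 SD, also judged a hit on visual image review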;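 note: percent activation is computed from the nuclear over cytoplasmic p65 intensity ratio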
# HUVEC tox TNFa – toxic to HUVEC cells under TNF alpha stimulation. cell count reduction, % at 2 µM. HUVEC TNFalpha-stimulated, Hoechst cell count, imaging. AID 848. 93,000 tested, 0.17% active;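 active = cell count reduction exceeding the screen mean by over 5 SD, scaled to untreated wells per plate, cut at about 78% in these data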;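 note: cells counted after 24 h of TNF alpha exposure following the 1 h pretreatment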
# * = called active by the depositor; ? = inconclusive; . = not tested or not shown. Only some compounds are listed: those with a hit (about 1.7% of all), similar ones and a draw of the others.
SMILES,VCAM1 TNFa inh,HUVEC tox IL1B,NFkB transloc inh,E-sel TNF inh,IL1B NFkB pot,HUVEC tox TNFa
COc1cccc(C(=O)C2CCCN(C(=O)c3cccc(C#CC(C)(C)O)c3)C2)c1 (stereo not drawn),.,.,.,-34.5,.,.
CS(=O)(=O)N(CC(=O)Nc1ccc(F)c(F)c1)c1cccc([N+](=O)[O-])c1,.,.,.,-9.8,.,.
Cc1nn(-c2cc(C)c3ccccc3n2)c2c1C1C(C2)C1(C)C (stereo not drawn),59.9*,-40.6,-35.4,5.3,35.4,12.0
CCN(CC)c1ccc(C2C(C(=O)OCCOC)=C(C)NC3=C2C(=O)CC(C)(C)C3)cc1 (stereo not drawn),2.1,-5.9,-20.0,61.4*,20.0,-12.5
COc1ccc(C(c2nnnn2Cc2ccccc2)N2CCN(c3nc4ccccc4s3)CC2)cc1 (stereo not drawn),.,.,.,68.9*,.,.
CC(C)C(=O)Nc1ccc(-c2nc3cccnc3o2)cc1,.,21.3,10.4,83.7*,-10.4,.
COc1cc(OC)c(C2=Nc3ccc(Br)cc3C(c3ccccc3)N2CC(=O)NN)cc1OC (stereo not drawn),.,.,.,27.6,.,.
Cc1csc(Sc2nc3c(c(=O)[nH]c(=O)n3C)n2Cc2ccccc2Cl)n1,16.6,16.2,31.1*,20.1,-31.1,2.2
O=C1OC(c2ccccc2)/C(=C(/O)c2ccc(Cl)cc2)C1=O (stereo not drawn),15.6,10.5,38.0*,10.1,-38.0,9.1
O=C(O)C1CC=CCC1C(=O)N1CCc2ccccc21 (stereo not drawn),16.4,-67.3,-20.7,-15.2,20.7,5.0
CCN(CC)c1ccc2cc(C(C)=O)c(=O)oc2c1,-1.0,-11.8,-0.4,3.4,0.4,4.3
CC(C)CNc1nc(=S)nc(N(C)C)[nH]1,-11.8,20.6,37.2*,2.3,-37.2,1.3
Cc1cccc(NC(=O)CC2SC(=O)N(c3ccccc3)C2=O)c1 (stereo not drawn),96.2*,2.0,3.0,1.9,-3.0,78.0*
CCOc1ccc2[nH]cc(C(=O)NCCCN3CCOCC3)c(=O)c2c1,.,.,.,3.2,.,.
Cc1noc(C)c1CSc1nc2sc(C)c(C)c2c(=O)n1-c1ccccc1,-6.1,-2.2,4.9,-10.1,-4.9,9.7
CCCCCOC(=O)Nc1nnc(CCCCC)s1,-10.4,90.2*,22.7,1.1,-22.7,0.8
COC(=O)c1c[nH]n2c(=O)cc(C)nc12,-11.2,5.2,47.0*,-3.1,-47.0,-4.3
CCOC(=O)c1[nH]c2ccccc2c1NC(=S)Nc1cccc(C)c1,.,.,.,-10.8,.,.
CCOc1ccc(N2CC(C(=O)OCC(=O)NCc3ccccc3)CC2=O)cc1 (stereo not drawn),21.6,-36.9,5.5,.,-5.5,-11.3
O=C(Cc1ccc(-n2c(=O)c3sccc3n(CC(=O)Nc3ccccc3F)c2=O)cc1)NCc1ccco1,.,.,.,-8.4,.,.
CC1(C)Cc2c(oc3ncn4ncnc4c23)CO1,?,6.6,-1.9,.,1.9,97.4*
O=C(O)C1CC=CCC1C(=O)N1CCCC1 (stereo not drawn),82.2*,-23.2,2.4,5.8,-2.4,96.2*
CCCCC(=O)Nc1ccc(C(=O)NN2C(=O)c3ccccc3C2=O)cc1,6.7,-47.7,-10.7,-15.1,10.7,-3.0
COc1cccc(-c2cc(C(F)(F)F)n3nc(C(=O)N4CCCCC4c4cccnc4)cc3n2)c1 (stereo not drawn),.,.,.,-1.1,.,.
O=C(NCc1ccco1)c1cc(-c2ccc(Cl)cc2)on1,78.9*,16.9,1.6,.,-1.6,66.3
SMILES,VCAM1 TNFa inh,HUVEC tox IL1B,NFkB transloc inh,E-sel TNF inh,IL1B NFkB pot,HUVEC tox TNFa
O=C(O)c1ccc(/C=N/NC(=O)c2cc(-c3ccc4c5c(cccc35)CC4)n[nH]2)cc1,.,.,.,-15.8,.,.
COc1ccc(C2(CNC(=O)c3cc([N+](=O)[O-])cc([N+](=O)[O-])c3)CCCC2)cc1OC,.,.,.,63.2*,.,.
COC(=O)c1ccccc1N1C(=O)[C@@H]2C(c3ccc(F)cc3)=NO[C@@H]2C1=O,-4.9,5.1,-3.2,67.5*,3.2,-8.3
CCOc1ccc(NC(=O)CN2C(=O)C3CC=CCC3C2=O)cc1 (stereo not drawn),-0.2,93.3*,3.8,-20.1,-3.8,-6.2
CCCN1C(=O)C2C(C(=O)Nc3cccc(OC)c3)C3C=CC2(O3)C1C(=O)NC1CCCCC1 (stereo not drawn),-18.6,24.0,-7.3,-73.9,7.2,7.5
CCOc1ccc(OCC)c(-c2c(=O)n(OCc3ccc(C(C)(C)C)cc3)c3ccccc3[n+]2[O-])c1,-15.0,3.4,-20.6,-12.1,-5.7,.
CCOCCCNC(=O)C1CCN(S(=O)(=O)c2c(C)noc2/C=C\c2ccc(OC)cc2)CC1,-6.4,-28.8,-5.0,-2.9,5.0,-7.7
CCOC(=O)c1sc2nc(CSc3nc4ccccc4n3CC)[nH]c(=O)c2c1C,-10.5,7.3,-3.7,76.7*,3.7,-4.2
O=C(NC(c1ccccc1)C(Cl)(Cl)Cl)c1ccccc1 (stereo not drawn),.,.,.,6.8,.,.
